# KCNH2 3.1 block = qHTS for Inhibitors of KCHN2 3.1: Mutant qHTS; activity change, % (tested at about 1.8 µM); AID 720553, 2013; U2OS KCNH2 3.1, thallium flux FluxOr; active compounds read low; 340,000 compounds, 0.95% hits;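 active means maximum activity change below -70%; inconclusive means maximum activity change from -70% to -50%; inactive means maximum activity change above -50%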;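 further: thallium influx rate constant from kinetic fluorescence after stimulation buffer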
#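 Thallium flux read-out: FluxOr dye with Red40 quencher in HBSS/HEPES, 45 min at RT. Rate constants from kinetic reads were normalized to positive and negative DMSO controls. Cells: U2OS virally expressing the 3.1 isoform.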
# USP1-UAF1 inh = Inhibitors of USP1/UAF1: Primary Screen. Ubiquitin carboxyl-terminal hydrolase 1 (Homo sapiens), O94782. recombinant USP1/UAF1, Ub-Rhodamine cleavage fluorescence. Potency, µM (highest dose often 57.1 µM), for inactives: at the highest dose activity change, negative = inhibition, usual class: inhibitors. 390,000 compounds, 0.23% hits; active means well fitted inhibition curve with a large enough effect; inconclusive means small, poorly fitted or top-dose-only effect; inactive means no such curve, though single readings can be large or run the other way; further: potency means the concentration at half of the fitted maximal effect; nearly all actives have a fitted effect of over 60% in size
# Target sequence (O94782 whole entry, looked up): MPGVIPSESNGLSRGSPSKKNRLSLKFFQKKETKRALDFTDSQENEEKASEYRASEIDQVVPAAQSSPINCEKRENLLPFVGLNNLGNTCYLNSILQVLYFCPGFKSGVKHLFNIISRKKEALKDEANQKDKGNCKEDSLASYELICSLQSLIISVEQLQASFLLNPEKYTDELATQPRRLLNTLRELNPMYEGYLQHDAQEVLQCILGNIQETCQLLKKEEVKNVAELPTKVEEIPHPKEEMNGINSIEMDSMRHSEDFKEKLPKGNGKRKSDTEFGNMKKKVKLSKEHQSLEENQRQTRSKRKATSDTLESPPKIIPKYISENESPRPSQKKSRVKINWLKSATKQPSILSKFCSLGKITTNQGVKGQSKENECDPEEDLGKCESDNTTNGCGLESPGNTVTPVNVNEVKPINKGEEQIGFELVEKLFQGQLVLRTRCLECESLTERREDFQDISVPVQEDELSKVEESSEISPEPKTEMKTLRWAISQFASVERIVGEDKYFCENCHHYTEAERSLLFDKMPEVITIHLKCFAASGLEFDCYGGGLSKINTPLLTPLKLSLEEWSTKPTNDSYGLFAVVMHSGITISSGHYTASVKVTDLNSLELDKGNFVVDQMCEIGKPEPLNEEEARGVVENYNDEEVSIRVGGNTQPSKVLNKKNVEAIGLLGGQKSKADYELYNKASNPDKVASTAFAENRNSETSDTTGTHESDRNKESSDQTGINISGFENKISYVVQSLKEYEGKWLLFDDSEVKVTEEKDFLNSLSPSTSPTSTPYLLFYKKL
#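 High-throughput fluorogenic screen: 1nM USP1/UAF1 complex, Ub-Rho substrate 150nM final, 50mM HEPES pH 7.8 with 0.5mM EDTA, 0.1 mg/ml BSA, 1mM TCEP and 0.01% Tween-20.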
# FBPA coupling cs = qHTS Assay for Inhibitors of Fructose-1,6-bisphosphate Aldolase from Giardia Lamblia: Coupling assay counterscreen; coupling enzyme system counterscreen, AmpLite Red fluorescence; activity change, negative = inhibition, % at 58.2 µM, hits read low; 290,000 compounds, 0.67% hits; in the data active means activity change below about -30%
#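 Compounds tested against the coupling enzymes alone at 57.5 uM final; readout was AmpLite Red fluorescence (525/598 nm) after 20 min at RT.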
# KCNH2 WT inh = qHTS for Inhibitors of KCHN2 3.1: Wildtype qHTS. AID 720551, 2013. activity change, % at 1.84 µM. Voltage-gated inwardly rectifying potassium channel KCNH2 (Homo sapiens), Q12809. U2OS, BacMam KCNH2, thallium flux FluxOr; active compounds read low. 340,000 compounds, 0.37% hits;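 active means maximum activity change below -70%; inconclusive means maximum activity change between -70% and -50%; inactive means maximum activity change above -50%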
#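 U2OS cells were transduced with wild-type KCNH2 virus (2.03 x 10^8 / mL) for 4 h at room temperature, then cultured overnight at 37 C. Thallium flux was read with FluxOr dye. Rate constants were normalized to DMSO controls.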
# Giardia kill = Small Molecules that selectively kill Giardia lamblia: qHTS; Giardia lamblia trophozoite viability; activity change, % at 7.66 µM, hits read low; 340,000 compounds, 0.15% hits; AID 540267, 2011; in the data active means activity change below about -80%; inconclusive means between about -30% and that limit;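 further: parasites exposed to compound for two days anaerobically before the ATP read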
#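 Luminescence from cellular ATP indicates surviving trophozoites (100 cells/well) following 48 hrs anaerobic compound treatment at 37 deg C; signal develops 15-30 min at room temperature.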
# An asterisk follows results filed as active; i = inactive; ? = inconclusive; . = no result shown. Shown are actives, neighbours in structure and some others; about 1.7% of the full set was active somewhere. On the % scale 0 is the no-effect control and ±100 the full control effect.
SMILES,KCNH2 3.1 block,USP1-UAF1 inh,FBPA coupling cs,KCNH2 WT inh,Giardia kill
CC1=C(C)/C(=N\OS(=O)(=O)c2ccccc2)C=CC1=O,-3.4,-10.9%,-77.3*,14.1,10.6
CCCn1c(N2CCN(C(=O)/C=C/C(=O)O)CC2)nc2ccccc21,25.2,-4.2%,3.1,6.7,12.8
CCn1c(N2CCN(Cc3ccc([N+](=O)[O-])cc3)CC2)nc2ccccc21,-94.1*,-15.9%,-8.0,-86.8*,6.1
CNC(=O)C(=O)NCCN1CCN(C(=O)c2ccc([N+](=O)[O-])cc2)CC1,8.0,-16.8%,1.9,-6.3,0.7
CCOc1ccc(CNC(=O)CCS(=O)(=O)c2cc3c4c(c2)CCN4C(=O)CC3)cc1,.,-9.9%,.,.,.
CSc1ccc(/C=N/NC(=O)CN2CCN(Cc3ccccc3)CC2)cc1,-72.8*,-10.8%,1.7,-1.2,-28.6
CCOc1ccccc1-c1nnc2n1N=C(c1cccc(OC)c1)CS2,.,.,-0.3,.,.
O=C(CS(=O)(=O)c1cccc2nsnc12)NCc1ccccc1Cl,.,-30.7%,.,.,.
O=C(CNc1ccccc1)N/N=C/c1ccc([N+](=O)[O-])o1,-4.2,0.6%,0.9,3.6,-104.5*
COc1ccc(C(=O)Nc2ccc(-c3ccc(C)o3)cc2)cc1S(=O)(=O)N1CCOCC1,-70.9*,-8.3%,-3.5,15.6,14.8
CN1CCN(C(=O)c2sc(=S)n(-c3ccccc3)c2N)CC1,-4.6,-7.6%,-48.1*,-1.1,-10.9
Cc1cccc(NC(=O)c2ncn3c2C(=O)N(C)CC3)c1,-82.6*,-23.3%,.,3.2,.
CCCCN(CC)c1nc(N)c(C#N)c(CC#N)c1C#N,-3.0,?,-34.7*,0.2,13.9
CC1=C(C(=O)OCC2CCCCC2)C(c2ccc(Cl)cc2Cl)CC(=O)N1 (configuration not stated),.,-10.7%,.,.,.
Cc1cccc(NS(=O)(=O)c2cccc(C(=O)NCC3(N4CCCCC4)CCCCC3)c2)c1,-47.6,1.0%,.,11.5,-8.7
[O-][n+]1cccc2cccc(O)c21,5.9,-24.5%,.,-0.3,13.4
COC(=O)C1CCN(CC(=O)Nc2cc(C)c3c(=O)oc4ccccc4c3n2)CC1,.,-12.9%,.,.,.
COc1ccc(/C=C2\C(=O)NC(=O)c3ccccc32)cc1OC,?,1.78µM*,.,3.5,-2.7
Cc1nc2cc3nc(C(F)(F)F)[nH]c3cc2[nH]1,17.8,-26.0%,-35.9*,5.5,3.0
O=S1(=O)NCC23CCC(CC21)O3 (configuration not stated),.,.,4.2,.,23.8
COc1ccc(CNC(=O)c2ccc(NC(=O)N3CCSc4ncccc43)cc2)cc1OC,.,-5.2%,.,.,.
OCC1(CCOc2ccccc2)CCN(Cc2ccncc2)CC1,-1.1,-16.1%,2.1,29.8,-2.1
CC(=O)Nc1ccc(C(=O)OCC(=O)Nc2ccccc2Sc2ccccc2)cc1,-79.4*,-17.5%,1.4,-20.5,-11.4
COc1ccc(Cn2ccc3nc(C)c(C(=O)N4CCN(c5ccccc5OC)CC4)cc3c2=O)cc1,.,-12.5%,.,.,.
COc1cc(C(=O)O/N=C2\C=CC(=O)C(C)=C2)cc(OC)c1OC,18.3,-29.6%,-81.9*,-2.9,1.4
SMILES,KCNH2 3.1 block,USP1-UAF1 inh,FBPA coupling cs,KCNH2 WT inh,Giardia kill
CCN(CC)c1ccc2cc(C(C)=O)c(=O)oc2c1,-27.7,?,-0.7,17.2,-15.1
CCOC(=O)c1ccccc1NS(=O)(=O)c1ccccc1,0.9,-12.8%,-25.9,-19.2,30.7
CC1(C)CC(=O)C=C(c2cccc(OC(=O)c3ccc(-c4ccccc4)cc3)c2)C1=O,-156.4*,-15.9%,.,-141.9*,.
CCOCCCn1c(=N)c(C(=O)NC2CCCC2)cc2c(=O)n3cccc(C)c3nc21,.,-16.9%,.,.,.
Cc1[nH][nH]c(=O)c1C(c1ccc(-c2cccc(Cl)c2)o1)c1c(C)[nH][nH]c1=O,-12.7,28.2µM*,-48.3*,-10.3,-0.6
O=C(Nc1cc([N+](=O)[O-])c2[nH]c(=O)c3ccccc3c2c1)C(F)(F)F,-10.5,-3.0%,.,1.5,?
CC(C)NS(=O)(=O)c1ccc2[nH]c3nc(SCC(=O)Nc4ccc(F)c(F)c4)nnc3c2c1,.,.,.,.,-17.9
Nc1cccc2c(O)cc(S(=O)(=O)O)cc12,26.4,25.1µM*,.,-6.2,-3.6
CC1CC(C)CN(Cc2nc(N)nc(Nc3ccc4ccccc4c3)n2)C1 (configuration not stated),-112.6*,-2.7%,-6.7,-5.5,-12.2
COc1ccccc1NC(=O)CSc1nnc(NC(=O)NC2CCCCC2)s1,.,-19.1%,.,.,.
Cc1ccc([N+](=O)[O-])cc1NC(=O)CCCOc1ccccc1,-109.6*,-3.3%,3.1,3.4,-3.0
CN1OC[C@@H]2CN(S(=O)(=O)c3cccc(C(F)(F)F)c3)[C@H](c3ccc(-c4cccnc4)cc3)C[C@@H]21,-14.6,6.0%,.,-30.5,.
N=c1ccn2c(n1)O[C@@H]1[C@H](O)[C@H](CO)O[C@@H]12,.,.,-0.3,.,.
Cc1ccc(-c2cn3c(n2)sc2cc(C(=O)NC4CCCc5ccccc54)ccc23)cc1 (configuration not stated),.,-4.6%,.,.,.
Cc1cc(C)c(S(=O)(=O)Nc2ccc(O)cc2)cc1C,1.7,-20.1%,-1.3,-6.6,2.8
COc1ccc(CCNC(=O)/C=C/c2ccc(C)cc2)cc1OC,-88.8*,3.3%,-1.6,-1.1,-5.9
COc1cnn(-c2cccc(C(F)(F)F)c2)c(=O)c1Cl,-7.4,-15.5%,.,5.6,-8.8
CN(C)c1ccc(C=Nc2ccc(N(C)C)cc2)cc1,-11.0,?,-29.1,-7.5,-0.7
CC1(C)CC(=O)C2=C(C1)N=C1SCCC(=O)N1C2c1ccccc1 (configuration not stated),-70.9*,-3.4%,4.1,-11.9,-10.2
CC(C)CCC(CCN1CCOCC1)c1ccc2c(c1)OCO2 (configuration not stated),-111.1*,-4.6%,-2.8,-115.5*,11.8
O=c1/c(=C\c2cc([N+](=O)[O-])cc([N+](=O)[O-])c2O)sc2nc3ccccc3n12,-1.2,?,-31.9*,-2.2,10.1
O=C(Cc1ccc2c(c1)OCCO2)N/N=C/c1ccco1,2.2,-15.4%,.,11.7,-11.6
COC1=C(Nc2ccc(O)cc2)C(=O)c2ccccc2C1=O,-1.9,?,-32.5*,-6.3,-14.7
O=C(Nc1cccc(-c2cccc(Cl)c2)c1)C1CCN(CC2CCOC2)CC1 (configuration not stated),?,-19.1%,.,-20.2,-12.6
N#C/C(=C\c1cn(CCOc2ccccc2)c2ccccc12)C(=O)NCc1ccco1,-7.8,-13.4%,2.1,4.6,5.4
O=C(Nc1nc(-c2ccc3c(c2)OCCO3)cs1)c1ccc(Br)o1,-74.0*,4.2%,.,-10.8,.
Nc1nnc2c(n1)CCCC2,2.9,15.8µM*,-30.2*,-8.4,-3.4
